# Assay outcomes deposited in PubChem by National Center for Advancing Translational Sciences (NCATS).
# Only some compounds are listed: those with a hit (about 3.2% of all), similar ones and a draw of the others.
# Sm TGR inh: S. mansoni TGR enzyme inhibition; Q962Y6; hit rate 3% among 360,000; Potency, µM (highest dose often 114 µM), without a hit: top-dose activity change, negative = inhibition, usual class: inhibitors; purified TGR, DTNB reduction, TNB absorbance 405 nm; AID 485364; note: nearly all actives have a fitted effect of over 60% in size
#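 First, TGR (20 nM dispensed) and NADPH were mixed with compound. Second, a 15 min room-temperature incubation followed. Third, further NADPH and then DTNB were added to start the reaction. Finally, TNB absorbance was monitored kinetically.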
# AmpC inh no detg: blocks E. coli AmpC beta-lactamase in detergent-free assay. P00811. AmpC nitrocefin hydrolysis, absorbance 480 nm, 0.0001% Triton. Potency, µM (highest dose often 57.1 µM), inactives show at the top dose activity change, negative = inhibition, actives largely listed as inhibitors. hit rate 0.52% among 330,000. AID 485341;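 note: plate controls were no compound for no effect and no enzyme for full effect; nearly all actives have a fitted effect of over 20% in size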
# Target sequence (P00811 whole entry, looked up): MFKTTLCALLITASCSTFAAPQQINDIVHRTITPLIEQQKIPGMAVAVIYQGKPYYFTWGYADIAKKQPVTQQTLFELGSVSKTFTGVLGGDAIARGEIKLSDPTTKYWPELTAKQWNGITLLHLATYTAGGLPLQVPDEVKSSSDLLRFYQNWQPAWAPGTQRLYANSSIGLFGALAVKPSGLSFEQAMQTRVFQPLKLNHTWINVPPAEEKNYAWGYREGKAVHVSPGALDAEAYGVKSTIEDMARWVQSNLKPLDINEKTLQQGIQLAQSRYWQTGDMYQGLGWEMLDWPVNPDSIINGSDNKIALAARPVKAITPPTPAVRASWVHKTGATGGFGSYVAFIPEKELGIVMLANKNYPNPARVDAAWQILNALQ
#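 AmpC (5.3 nM in the dispensed reagent) in 20 mM phosphate pH 7.0 with 0.01% (detergent screen) or 0.0001% Triton X-100 was preincubated with compounds for 15 min at room temperature. Nitrocefin was then added from an 800 uM solution, and hydrolysis was followed at 480 nm.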
# AMA1 RON2 block: AMA1-RON2 (P. falciparum) interaction inhibition. AlphaScreen AMA1-biotinylated RON2 peptide binding. Potency, µM (highest dose often 58.2 µM), for inactives: top-dose activity change, negative = inhibition, hits mostly inhibitors. hit rate 0.2% among 360,000. AID 720542;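 note: 0% = vehicle wells and -100% = peptide control; nearly all actives have a fitted effect of over 45% in size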
#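 AMA1 (3D7) with his tag at 25 nM final met compounds first, then biotinylated RON2 peptide at 25 nM; detection used donor plus acceptor beads, 10 µg/mL apiece, read by AlphaScreen after 30 min at room temperature.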
# AmpC inh detg: AmpC beta-lactamase inhibition with detergent present | hit rate 0.041% among 370,000 | Potency, µM (series often up to 114 µM), for inactives: top-dose activity change, negative = inhibition, usual class: inhibitors | AmpC hydrolysis of nitrocefin, absorbance 480 nm, 0.01% Triton | AID 485294;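 note: 0% = no-compound wells and -100% = no-enzyme wells; nearly all actives have a fitted effect of over 25% in size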
#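 20 mM phosphate pH 7.0 + 0.01% (detergent screen) or 0.0001% Triton X-100; 5.3 nM AmpC reagent; cpd preinc 15 min RT; nitrocefin (800 uM stock) to start; A480 q20 s × 4 min; Activity was normalised to no-enzyme and no-compound control wells.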
# RE007 growth inh: less growth of the S. pombe RE007 Vpr strain. Potency, µM (doses to about 92.2 µM), inactives show at the highest dose activity change, negative = less growth, hits mostly inhibitors. S. pombe RE007 Vpr strain, BacTiter-Glo ATP luminescence, 24 h. hit rate 0.21% among 360,000; active = well fitted falling curve with a large enough effect; inconclusive = small, poorly fitted or top-dose-only effect; inactive = no such curve, though single readings can be large or run the other way; note: nearly all actives have a fitted effect of over 50% in size
#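 Fission yeast RE007 carrying one integrated HIV-1 vpr copy, seeded at OD 0.01 in PMG+AL medium with 23 nL pinned compound. Grown 24 h at 30 degrees; viability read by BacTiter-Glo luminescence after 5 min.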
# The depositor's hits bear a star; ? = inconclusive; . = no result given; [ ] = another dose, or the depositor's remark. Unless noted, calls come from the whole dose curve; as a rule, active = well fitted curve in the direction sought with a large enough effect; inconclusive = small, poorly fitted or top-dose-only effect, or another doubt; inactive = no such curve, though single readings can be large; an effect the other way counts as inactive or inconclusive. Unless noted, % is set by controls: 0 for no effect and ±100 for the full control effect; potency is the fitted concentration of half-maximal effect.
SMILES,Sm TGR inh,AmpC inh no detg,AMA1 RON2 block,AmpC inh detg,RE007 growth inh
Cc1cc2ncn(-c3ncccc3[N+](=O)[O-])c2cc1C,45µM*,-20%,-8%,3%,-10%
O=C(CCC(=O)N1CCN(c2ccc(O)cc2)CC1)c1cccs1,56µM*,-9%,-4%,5%,-5%
CCOC(=O)c1ccc(NC(=O)CCCn2c(=O)c3cccn3c3cccnc32)cc1,5%,.,.,-2%,.
OCCC1CN(Cc2c(O)ccc3ccccc23)CCN1CCc1ccccc1 (stereo unspecified),0.63µM*,75%,-21%,9%,-17%
CCOC(=O)C1CCN(S(=O)(=O)c2c(Cl)ccc3nonc23)CC1,0.89µM*,0%,.,16%,.
CCOC(=O)CSc1nc2c(c(-c3ccc(C)o3)c1C#N)CCCC2,45µM*,15%,-29%,-1%,-14%
O=C1CCSC2(C(=O)N(Cc3ccc(F)cc3)c3ccccc32)N1c1cccc(F)c1 (stereo unspecified),3%,.,.,-2%,.
CCc1c(O)nc(SC2CC(=O)N(c3ccc(F)c(Cl)c3)C2=O)[nH]c1=O (stereo unspecified),?,-32%,18%,-12%,-3%
Cc1cc(C)c(NC(=O)CCCN2C(=O)COc3ccc(C)cc32)c(C)c1,-8%,.,.,1%,.
C=CCn1c(CCC(=O)O)ccc1-c1ccccc1,45µM*,-32%,-12%,?,5%
CCN1C(=O)C2(C(C(=O)c3ccc(C)o3)=C(O)C(=O)N2CCCN(C)C)c2ccccc21 (stereo unspecified),32µM*,8%,-1%,-8%,0%
COCCCNC(=O)c1ccc2c3c(onc13)-c1ccccc1C2=O,0%,71%,?,5%,-26%
CC(C)c1cccc(-c2csc(C(O)c3ccc(F)c(F)c3)n2)c1 (stereo unspecified),.,.,11%,.,40µM*
Cn1cc(-c2cc3n(n2)CCC(=O)N3CCCC(=O)NCc2ccccc2Cl)c2ccccc21,0%,.,.,1%,.
CN1CCN(C(CNC(=O)C(=O)Nc2ccc(Cl)cc2)c2cccnc2)CC1 (stereo unspecified),-2%,.,.,24%,.
CCCc1ccc(OC(=O)c2sc3ncn(Cc4cccc(F)c4)c(=O)c3c2C)cc1,-1%,.,.,-7%,.
CCn1c(SCC(=O)N=Nc2c(O)[nH]c3ccccc23)nc2ccccc21,-7%,5µM*,-16%,-8%,4%
CC1=C(C(=O)Nc2cccc(Cl)c2C)C2(CCCCCC2)OC1=O,-5%,.,.,10%,.
COC(=O)c1ccc(NC(=O)c2cc(S(=O)(=O)N3CCc4ccccc43)cn2C)cc1,-19%,.,.,25%,.
COc1ccc(/C=C/c2nc(C#N)c(N3CCC(C)CC3)o2)cc1OC,-1%,.,.,2%,.
O=C(Oc1ccccc1)c1cccnc1Oc1ccccc1,16%,-40%,16%,40µM*,-10%
Cn1cccc1/C=N/N1CCN(Cc2ccccc2Cl)CC1,50µM*,31%,?,4%,-10%
CC(C)c1onc(C(=O)Nc2cccnc2Cl)c1[N+](=O)[O-],45µM*,11%,16%,-3%,-4%
CC1=CC(c2ccc(Cl)cc2)n2nc(NC(=O)CCCC(=O)O)nc2N1 (stereo unspecified),22µM*,-9%,41%,-4%,8%
COc1cc2cnc(-c3ccccc3)c(-c3cc(OC)c(OC)c(OC)c3)c2cc1OC,3.2µM*,123%,-5%,0%,-11%
SMILES,Sm TGR inh,AmpC inh no detg,AMA1 RON2 block,AmpC inh detg,RE007 growth inh
O=[N+]([O-])c1cc(/C=N\Nc2nccs2)ccc1O,28µM*,?,.,?,.
CCOc1cc(/C=C2/N=C(C)C(C(=O)OC)=C2O)ccc1O,-26%,-36%,-5%,2%,-6%
C=CCc1cc(Cl)ccc1OCCN1CC(C)OC(C)C1 (stereo unspecified),.,164%,?,0%,-4%
CCCc1nc2sc3ccccc3c(=O)c2c(=O)n1Cc1ccc(OC)cc1,-13%,-15%,-20%,-8%,23%
CCC(C)(C)n1nnnc1CN1CCc2ccccc21,7.1µM*,-28%,-2%,?,3%
COc1ccc(/C=C2\SC(=Nc3ccccc3)NC2=O)cc1,0%,-20%,.,-7%,.
COc1ccccc1NC(=O)Cn1c(=O)n(Cc2ccccc2)c(=O)c2sc3ccccc3c21,-1%,.,.,8%,.
O=C(NC1CCCCC1)C(c1ccncc1)N(Cc1ccc2c(c1)OCO2)C(=O)C(F)(F)F (stereo unspecified),45µM*,-18%,44%,?,16%
COc1ccc(/C(C)=N/OC/C(O)=C(\C#N)c2nc3ccccc3[nH]2)cc1OC,0%,-8%,65%,-5%,37%
Oc1ccc(/C=N/Nc2ccnc3cc(Cl)ccc23)cc1O,-2%,11µM*,2%,-8%,5%
CC/C(=N\Nc1ccnc2cc(Cl)ccc12)c1ccc(O)cc1,50µM*,-44%,-27%,?,3%
CCOC(=O)COn1c(=O)c(-c2cccs2)[n+]([O-])c2ccccc21,20µM*,-26%,2%,1%,-8%
Cc1csc(=O)n1CCC(=O)OCC(=O)NCc1ccc(Cl)cc1Cl,-1%,-10%,-3%,-16%,10%
Nc1cc(N2CCNCC2)c([N+](=O)[O-])cc1Cl,-11%,-23%,10%,-5%,6%
CCOC(=O)C1CCCN(C2CC(=O)N(c3ccc(N4C(=O)CC(N5CCCC(C(=O)OCC)C5)C4=O)cc3)C2=O)C1 (stereo unspecified),20µM*,-6%[2.29 µM],-2%,3%,1%
Cc1nc(N/N=C/c2ccc(O)cc2)c2cnn(-c3ccccc3)c2n1,-2%,16µM*,0%,-10%,0%
CCC(C)[C@@H](NC(=O)OC(C)(C)C)c1nnc(S(=O)(=O)Cc2cccc(C)c2)o1 (stereo partly specified),2µM*,14µM*,5%,18µM*,-21%
Cc1ccc(/C=C/C(=O)c2ccc(O)cc2)cc1,-36%,-37%,7%,4%,-12%
CCC(=O)c1cn(CC(=O)Nc2ccc(C)cc2)c2ccccc12,100µM*,-16%,-1%,?,3%
CCOC(=O)C1CCCN(C2CC(=O)N(c3cccc(C(F)(F)F)c3)C2=O)C1 (stereo unspecified),?,5%,7%,-13%,8.9µM*
Cc1ccc(CNC(=O)c2sc3nc4n(c(=O)c3c2C)CCCCC4)cc1,-13%,.,.,7%,.
O=C1CCCC2=C1C(c1cccs1)Nc1ccc3ncccc3c12 (stereo unspecified),-1%,-40%,-2%,4%,-6%
COCCN(C(=O)CCc1nnc(Cc2c[nH]c3ccccc23)o1)C(C)C,20µM*,57%,17%,2%,4%
